A selection: hits, their analogues and other compounds. The true share with any hit is near 12%.
Insulin prom inh = inhibitors of insulin promoter-driven GFP, primary screen, imaging, TRM-6 cells (human fetal islet line), eGFP reporter, cell count. reporter expression induced with tamoxifen. actives 0.9% (n = 130,000). inhibition, % at 2 µM;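 active = inhibition above the mean plus 3 SD, with well images judged a real hit on visual review, cut at about 60% in these data, passing the limit was not always enough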
Ins promoter up = insulin promoter activators in MIN6 cells, imaging, high-content screening, mouse beta cells. AID 1625, 2009. actives 0.3% (n = 190,000). z-score at 5 µM. MIN6 insulin promoter-GFP reporter; hits give high values;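 active = z-score above 3 at 5 µM with at least 500 cells counted in the well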
WT yeast gro inh = growth inhibition of WT strain, primary screen, mitochondrial fusion inhibitor project, WT and mutant strains, chemical genetic | mitochondrial fusion phenotypic screen | inhibition, % at 10 µM | actives 2.1% (n = 190,000) | AID 1362, 2008; in the data active = inhibition above about 58%; tested in S. cerevisiae
KCC2 mod = KCC2 cotransporter modulators, thallium flux, primary screen, cell-based, HEK293 KCC2, FluoZin-2 fluorescence, MLSMR | Solute carrier family 12 member 5 (Homo sapiens), Q9H2X9 | KCC2 cells, thallium flux FluoZin-2 fluorescence | B-score of Tl+ flux slope (higher = more flux/activation; lower = inhibition) at 10 µM | actives 2.2% (n = 190,000);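 active = thallium flux slope and its plate-corrected score both differing from the plate sample mean at a set confidence after two filtering rounds, in either direction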;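 also: slope of fluorescence scaled to starting intensity during 10 to 20 s after thallium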
Lmaj promast = Leishmania major promastigote growth inhibition, primary screen; Leishmania major promastigotes, resazurin fluorescence viability; inhibition, % at 10 µM; actives 9% (n = 200,000); AID 1063, 2008; in the data active = inhibition above about 50%;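 also: promastigotes grown with compound for 44 hours at 28 °C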
ROMK mod = ROMK potassium channel modulators, primary screen, cell-based, thallium flux, MLSMR library; ATP-sensitive inward rectifier potassium channel 1 (Homo sapiens), P48048; Tet-inducible ROMK, thallium flux fluorescence; actives lie on both sides; B-score at 10 µM; actives 2% (n = 130,000);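 active = signal ratio slope over the read window, or its plate-corrected B-score, at least 3 SD from the plate mean, either direction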;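 also: B-score of the F/F0 ratio slope over 7 to 12 s after thallium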
* = called active by the depositor; . = no result given.

SMILES	Insulin prom inh	Ins promoter up	WT yeast gro inh	KCC2 mod	Lmaj promast	ROMK mod
O=C1CCCC(=O)C1=Cc1c[nH]c2ccccc12	40	-0.42	41	-2	1	-4.1*
CC(=O)N1CCc2cc(Br)cc(S(=O)(=O)NCCN3CCCCC3C)c21 (stereo not drawn)	-29	-0.02	-13	.	99*	-0.095
O=c1cc(N2CCCCC2)c(-c2ccccc2)nn1Cc1cccc(Cl)c1	-5	.	86*	-0.24	41	.
CSc1nc(Sc2cccc(Cl)c2)c2ccccc2n1	35	-0.63	59*	.	-4	.
COc1ccc(CCc2nc(C)ccc2O)cc1	89*	0.2	17	-0.047	3	-0.064
Cc1c(C(=O)Oc2cccc3cccnc23)cccc1[N+](=O)[O-]	-63	0.17	9	-0.26	98*	-0.035
CN(C(=O)c1cccnc1)c1nc(-c2ccccc2)cs1	.	-1.4	-1	0.31	6	.
Cc1ccc2[nH]c(=O)c3cc(C(=O)N(C)Cc4ccco4)sc3c2c1	.	0.16	16	-0.45	56*	.
O=C(COc1cccc2cccnc12)Nc1nccs1	-6	-0.32	10	0.27	8	0.75
Cc1noc(C)c1S(=O)(=O)N1CCC(C(=O)NCCc2ccc(S(N)(=O)=O)cc2)CC1	10	-0.54	-14	0.0031	-1	-0.009
CCOC(=O)N1CCC(N2C(=O)c3ccc(C(=O)Nc4ccc(F)cc4F)cc3C2=O)CC1	.	.	7	0.54	-8	.
O=c1cc(NS(=O)(=O)c2ccccc2)nc(SCc2ccc(Cl)cc2)[nH]1	8	-0.46	-10	0.074	-1	.
CC1C=CCC2C(=O)N(c3ccccc3OC(=O)c3ccco3)C(=O)C12 (stereo not drawn)	25	.	-8	0.58	-5	0.28
CCOC(=O)C(CC)(CC)C(=O)/C=C/c1cccc(Br)c1	47	.	.	-1.1	100*	.
CSc1ccccc1NC(=O)CN1CCCCC1	-43	0.74	-4	-0.2	-5	-0.32
COc1ccc(CCNc2oc(-c3cccc4ccccc34)nc2P(=O)(OC)OC)cc1OC	10	-0.76	-9	-0.57	4	0.77
O=C(CCc1ccccc1)OCC(=O)c1cccc([N+](=O)[O-])c1	21	0.43	8	0.56	-6	0.83
CCCC(=O)Nc1ccc(Cl)c(NC(=S)NC(=O)C(C)C)c1	.	0.1	-5	0.85	100*	-0.35
CCN1CCN(C(=O)C2CCN(Cc3nc(-c4ccc(Cl)cc4)oc3C)CC2)CC1	.	.	18	.	.	.
CCOc1c(Cl)cc(CNC(C)(C)CC(C)(C)C)cc1OC	-27	-0.46	9	2.4	20	-2.7
CCc1ccc(-c2nc(CN3CCC(C(=O)NCCN(CC)c4ccccc4)CC3)c(C)o2)cc1	.	-1.7	71*	1	65*	.
O=C(NCCCn1ccnc1)c1sc2cccc(F)c2c1Cl	57	0.45	-9	-0.22	78*	.
O=C(Nc1ccccc1)c1ccc2snnc2c1	33	-0.23	-17	0.37	77*	-0.038
CCN(CC)CCCNC(=O)c1ccc(N2CCCCC2)c(NS(=O)(=O)c2ccc(C)cc2)c1	-64	0.13	-11	-0.05	99*	-0.098
CN1CCN(C(=S)Nc2ccc(Oc3ccccc3)cc2)CC1	.	0.11	5	-1.6	3	-0.43
SMILES	Insulin prom inh	Ins promoter up	WT yeast gro inh	KCC2 mod	Lmaj promast	ROMK mod
OCCNCc1cccc(OCc2ccc(Cl)cc2)c1	.	-0.57	7	-0.28	54*	-0.67
O=C(COC(=O)/C=C/c1ccccc1)Nc1ccccc1Br	.	-0.18	5	-2.7	-3	.
O=C(CSc1nnnn1C1CCCCC1)Nc1ccccc1N1CCOCC1	11	0.7	-3	-1.2	60*	0.02
O=C1CC(c2ccc3c(c2)OCO3)C2=C(CCCC2=O)N1 (stereo not drawn)	.	0.41	-4	0.13	-5	.
CCOc1ccccc1C(=O)N1CCN(C(c2ccccc2)c2ccccc2)CC1	3	-2	8	.	95*	.
COc1cc(/C=N/NC(N)=S)ccc1OC(=O)c1ccc(C)cc1	-39	-0.17	-14	-0.29	10	-0.18
